# In PubChem BioAssay (Tox21):
# Inconclusive results are not listed. The source made the active and inactive calls. Calls follow the shape of the dose curve; as a rule, active = well fitted inhibition curve with a large enough effect in the repeat runs; inconclusive = weak or mixed curves; inactive = no such curve, though single readings can be large or run the other way.
# Assay: qHTS assay to identify small molecule antagonists of the thyroid receptor (TR) signaling pathway (AID 743065); also: nearly all actives have a fitted effect of over 55% in size
# Conditions: GH3.TRE-Luc, T3-stimulated luciferase inhibition, 23.5 h; series mostly up to 70.3 µM; activity, negative = inhibition: at the top concentration
# Text: U.S. Tox21 Program National Center for Advancing Translational Sciences [NCATS] NIH Chemical Genomics Center [NCGC] U.S. Environmental Protection Agency [EPA] National Institutes of Environmental Health Sciences [NIEHS] National Toxicology Program [NTP] U.S. Food and Drug Administration [FDA] Tox21 Assay Overview: Thyroid receptor (TR), a nuclear hormone receptor, plays an important role in development, proliferation, differentiation, metabolism, brain function, and cardiovascular system. […] To profile the Tox21 10K compound library in TR signaling, a cell-based GH3-TRE-Luc assay (GH3.TRE-Luc cell line, developed by the laboratory of Dr. Albertinka J. Murk, Wageningen University) was used to measure the inhibition of TR. GH3 (rat pituitary tumor) cells stably expressing a TR activity sensor consisting of two TR response elements and a luciferase reporter gene.
# Tox21 Assay Protocol Summary: GH3.TRE-Luc cells were dispensed at 1500 cells/4 uL/well into 1536-well white solid bottom plates using a Multidrop Combi dispenser (Thermo Fisher Scientific Inc., Waltham, MA). After the assay plates were incubated at 37 C for 4 hours, 23 nL of library compound or DMSO controls was transferred to the assay plates by a pintool station (Kalypsys, San Diego, CA), followed by addition of 1 ul of T3 (1 nM, final concentration in the wells) to stimulate TR transactivation. The assay plates were incubated at 37 C for 23.5 h, and then 1 uL of CellTiter-Fluor reagent (Promega, Madision, WI) of measuring cytotoxicity was added to each well using a Bioraptr Flying Reagent Dispenser (FRD) workstation (Beckman Coulter, Indianapolis, IN, USA). The plates were incubated at 37 C and 5% CO2 for additional 30 min, and fluorescence intensity was measured by a ViewLux plate reader (PerkinElmer, Shelton, CT). For measuring luciferase reporter gene activity, 4 uL of ONE-Glo Luciferase Assay reagent (Promega) was added to each well using a Bioraptr FRD (Beckman Coulter), followed by 30 min incubation at room temperature. The luminescence intensity of plates was recorded by a ViewLux plate reader (PerkinElmer, Shelton, CT).
# % is scaled to controls: 0 for no effect and ±100 for the full control effect; potency is read from the fitted curve at half-maximal effect.
SMILES,Potency,"activity, negative = inhibition"
CC(C)=CCC/C(C)=C/CC/C(C)=C/CC/C=C(\C)CC/C=C(\C)CCC=C(C)C,inactive,–
CC1=C(/C=C/C(C)=C/C=C/C(C)=C\C(=O)O)C(C)(C)CCC1,68.8 µM (active),–
CO/N=C(\C(=O)N[C@@H]1C(=O)N2C(C(=O)O)=C(CSc3nc(C)c(CC(=O)O)s3)CS[C@H]12)c1csc(N)n1,–,12.9% (inactive)
CCCCC/C=C\C=C\C(=O)OCC,28.4 µM (active),–
CO/N=C(\C(=O)N[C@@H]1C(=O)N2C(C(=O)O)=C(COC(C)=O)CS[C@H]12)c1csc(N)n1 (stereo in doubt),–,4.19% (inactive)
COc1cccc2c1[C@@H]1CN(CCCCn3c(=O)[nH]c4c(sc5ncc(-c6ccccc6)nc54)c3=O)C[C@@H]1CO2,10.6 µM (active),–
Cc1cccc(C)c1NC(=O)C1CCCCN1C (stereo not given),–,-12.5% (inactive)
NC(=O)C1c2ccccc2CCc2ccccc21,–,1.36% (inactive)
CC(C)c1ncc([N+](=O)[O-])n1C,–,6.77% (inactive)
OCCCNc1ccccc1,–,2.96% (inactive)
C/C(=C(/CCO)SSCC1CCCO1)N(C=O)Cc1cnc(C)nc1N (stereo not given),–,-8.2% (inactive)
Cc1cc(=O)c(C(=O)N[C@@H](C(=O)N[C@@H]2C(=O)N3C(C(=O)O)=C(CSc4nnnn4C)CS[C@H]23)c2ccc(O)cc2)c[nH]1,–,11% (inactive)
O=C(Cn1cnnn1)N[C@@H]1C(=O)N2C(C(=O)O)=C(CSc3nncs3)CS[C@H]12,inactive,–
CC[C@H]1OC(=O)C[C@@H](O)[C@H](C)[C@@H](O[C@@H]2O[C@H](C)[C@@H](O)[C@H](N(C)C)[C@H]2O)[C@@H](CCN2C[C@H](C)C[C@H](C)C2)C[C@@H](C)C(=O)/C=C/C(C)=C/[C@@H]1CO[C@@H]1O[C@H](C)[C@@H](O)[C@@H](OC)[C@H]1OC,–,6.31% (inactive)
CCOc1ccc([N+](=O)[O-])cc1,31.1 µM (active),–
CC(=O)OCC(=O)[C@@]1(O)CC[C@H]2[C@@H]3CCC4=CC(=O)CC[C@]4(C)C3=CC[C@@]21C,–,18.6% (inactive)
NC(=O)[C@@H]1C[C@]2(NC(=O)NC2=O)c2cc(F)ccc2O1,–,4.14% (inactive)
CC1(C)S[C@@H]2[C@H](NC(=O)[C@H](N)c3ccc(O)cc3)C(=O)N2[C@H]1C(=O)O,–,9.57% (inactive)
O=C1OC(O)C(C(Cl)Cl)=C1Cl (stereo not given),22.4 µM (active),–
Cc1cnc(C(=O)O)c[n+]1[O-],inactive,–

SMILES,Potency,"activity, negative = inhibition"
CN1C(=O)C[C@@H](C(=O)N[C@@H](Cc2cnc[nH]2)C(=O)N2CCC[C@H]2C(N)=O)NC1=O,–,0.505% (inactive)
CN(C[C@@H](CC[N+]12CCC(C3CCCCC3)(CC1)CC2)c1ccc(Cl)c(Cl)c1)C(=O)c1cc(C(F)(F)F)cc(C(F)(F)F)c1,27.3 µM (active),–
O=C(O)[C@H]1CN(C/C=C/P(=O)(O)O)CCN1,–,8.06% (inactive)
C[C@@H]1O[C@@H]1P(=O)(O)O,–,4.12% (inactive)
O=P(O)(O)C(O)(Cn1ccnc1)P(=O)(O)O,–,9.3% (inactive)
CN1C(C(=O)Nc2ccccn2)C(=O)c2sc(Cl)cc2S1(=O)=O (stereo not given),–,-17% (inactive)
NC(N)=NCCCCN=C(N)N,–,11% (inactive)
c1ccc2occc2c1,–,22% (inactive)
CC(C)c1ccc2sc3ccccc3c(=O)c2c1,–,-16.4% (inactive)
Nc1nc(/C(=C/CC(=O)O)C(=O)N[C@@H]2C(=O)N3C(C(=O)O)=CCS[C@H]23)cs1,–,0.0519% (inactive)
COC(=O)C[C@](O)(CCCC(C)(C)O)C(=O)O[C@@H]1C(OC)=CC23CCCN2CCc2cc4c(cc2[C@H]13)OCO4 (stereo not given in full),0.0376 µM (active),–
NC(=O)CC[C@@H]1NC(=O)[C@H](Cc2ccccc2)NC(=O)[C@H](Cc2ccc(O)cc2)NC(=O)[C@@H](N)CSSC[C@@H](C(=O)N2CCC[C@H]2C(=O)N[C@@H](CCCN=C(N)N)C(=O)NCC(N)=O)NC(=O)[C@H](CC(N)=O)NC1=O,inactive,–
O=P(O)(O)CP(=O)(O)O,–,3.52% (inactive)
O=C(O)COc1ccc(C(=O)c2cccs2)c(Cl)c1Cl,inactive,–
CSCCC(N)C(=O)O (stereo not given),–,11.6% (inactive)
FC(F)(F)C(F)(F)C(F)(F)C(F)(F)C(F)(F)F,–,7.34% (inactive)
CC(Cc1ccc(O)c(O)c1)C(C)Cc1ccc(O)c(O)c1 (stereo not given),7.7 µM (active),–
Cc1cc(CC(C)CC(C)(C)C)n(O)c(=O)c1 (stereo not given) (tested in a mixture with another compound),21.1 µM (active),–
NC(=S)NS(=O)(=O)c1ccc(N)cc1,–,1.95% (inactive)
NC(=O)[C@H]1O[C@@H](O)[C@H](O)[C@@H](O)[C@@H]1O,–,9.44% (inactive)
